The source of these data is PubChem BioAssay (EPA / NIEHS).

Each structure is given as a SMILES string. Where a structure was tested more than once in an assay, its records may differ in their call. Active and inactive are the calls of the source. How the source made its calls: active means hit-call score of the fitted dose curve at least 0.9, where 1 is the maximum; inactive means score below 0.9.

The test can be described thus: APR_HepG2_StressKinase_72hr: Apredica 72-hour HepG2 Assay for Stress Kinase (AID 2282921). Particulars: HepG2 stress kinase (phospho-c-Jun) imaging, actives raise or lower the signal. The protocol: APR_HepG2_72hr is a cell-based, multiplexed-readout assay that uses HepG2, a human liver cell line, with measurements taken at 72 hours after chemical dosing in a 384-well plate.APR_HepG2_StressKinase_72hr is one of 10 assay component(s) measured or calculated from the APR_HepG2_72hr assay. It is designed to make measurements of enzyme activity, a form of enzyme reporter, as detected with fluorescence intensity signals by HCS Fluorescent Imaging technology.Data from the assay component APR_HepG2_StressKinase_72hr was analyzed into 1 assay endpoint. This assay endpoint, APR_HepG2_StressKinase_72hr, was analyzed with bidirectional fitting relative to DMSO as the negative control and baseline of activity. Using a type of enzyme reporter, measures of protein for gain or loss-of-signal activity can be used to understand the signaling at the pathway-level as they relate to the gene . Furthermore, this assay endpoint can be referred to as a primary readout, because this assay has produced multiple assay endpoints where this one serves a signaling function. To generalize the intended target to other relatable targets, this assay endpoint is annotated to the cell cycle intended target family, where the subfamily is stress response.
Cells were treated with dimethyl sulfoxide (DMSO) as a solvent control at a final concentration of 0.5% v/v or with compounds in DMSO with a resulting final DMSO concentration of 0.5% v/v. Compound treatment was done at concentrations of 0.39, 0.78, 1.56, 3.12, 6.24, 12.5, 25, 50, 100, and 200 uM in duplicate on each plate. Cells were treated with compounds for 1, 24, or 72 hr. Carbonyl […] m-chloro-phenylhydrazone (CCCP) and taxol were used as positive controls for mitochondrial function and cytoskeletal stability, respectively; DMSO served as the negative control for this experiment. Cells were fixed by the direct addition of 50 uL formaldehyde in Hank's Balanced Salt Solution (HBSS) to a final concentration of 3.7%. After incubation in the fixation medium for 30 min at room temperature (293-298 K), cells were rinsed twice with HBSS and treated with cell permeabilization buffer (16 uL of 0.5% Triton X-100) for 10 min at room temperature (293-298 K) before labeling. For mitochondrial membrane potential and mitochondrial measurements, pre-fixed cells were incubated with 50 uL of MitoTracker Red CMXRos (Invitrogen) at a concentration of 250 nM for 30 min before fixation. In the remaining cases, post-fixed cells were labeled by incubation with a multiplexed mixture of primary antibodies in HBSS for 60 min at room temperature (293-298 K) to detect immunoreactivity of c-Jun (1:500), phospho-histone H3 (1:100), phospho-histone H2A.x (1:200), p53 (1:400), alpha-tubulin (1:200) and Hoechst 33342 (2 ug/mL). Cells were labeled for multiplexed imaging on two separate plates: a) Hoechst 33342, MitoTracker Red, phospho-histone H3, and alpha-tubulin, and b) Hoechst 33342, phospho-histone H2A.x, and c-Jun. A final rinse with HBSS (50 uL) was performed before analysis. The primary and secondary antibodies for the proteins were phospho-histone H3 (rabbit anti-phospho-histone H3 and FITC-donkey anti-rabbit IgG), phospho-histone H2A.x (mouse anti-phospho-histone H2A.x and FITC-donkey anti-mouse IgG), c-Jun (rabbit anti-phospho-c-Jun and Cy3-donkey anti-rabbit IgG), p53 (sheep anti-p53 and Cy5-donkey anti-sheep IgG), alpha-tubulin (mouse anti-alpha-tubulin and Cy5-donkey anti-mouse IgG). These antibodies are available as the CellCiphr HepG2 assay kit (Millipore).Digital images of each well were captured using a Cellomics ArrayScan VTI (Thermo Scientific Cellomics) (0.8 NA objective, 0.63x optical coupler, and XF-93 filter set) at 20x magnification. The images were acquired using the autofocus feature of the ArrayScan instrument, which entails the following steps. First, the camera focuses on channel 1 (Hoechst 33342), where nuclei are identified. Second, a Z offset of 1 um is used for capturing mitochondria (MitoTracker Red). […]
For `COC(=O)c1cccc(C)c1S(=O)(=O)NC(=O)Nc1nc(OCC(F)(F)F)nc(N(C)C)n1`, the result was inactive.

On to `CN(C)C(=O)Nc1ccc(Cl)c(Cl)c1`, for which the call was inactive.

As for `CSC(=O)c1cccc2nnsc12`, the result was inactive.

Regarding `O=C(c1ccc(O)cc1O)c1ccc(O)cc1O`, the molecule was classed as inactive.

Turning to `CCNc1nc(N)nc(Cl)n1`, the outcome was inactive.

With `CCCCCOC(=O)COc1cc(N2C(=O)C3=C(CCCC3)C2=O)c(F)cc1Cl`, the molecule was called inactive.

`OB(O)O`: the call was inactive.

What is called AC50 is the midpoint of the concentration-response curve, whichever way the signal moves. Turning to `CC(C)(c1ccc(O)cc1)c1ccc(O)cc1`, the AC50 is 102 µM (active) and the molecule was called inactive.

Regarding `COC(=O)c1ccc(CNS(C)(=O)=O)cc1S(=O)(=O)NC(=O)Nc1nc(OC)cc(OC)n1`, the molecule was called inactive.

As to `CCOC(=O)[C@H](C)Oc1ccc(Oc2nc3ccc(Cl)cc3o2)cc1`, the call was inactive.

Take `CCSC(=O)N(CC(C)C)CC(C)C`: the call was inactive.

For `C[C@]12CC[C@@H]3c4ccc(O)cc4C[C@@H](CCCCCCCCCS(=O)CCCC(F)(F)C(F)(F)F)[C@H]3[C@@H]1CC[C@@H]2O` (stereo not given in full), the molecule was called inactive.

Regarding `CCN(CC)C(=O)c1cccc(C)c1`, the molecule was classed as inactive.

Consider `O=C(O)C1(C(=O)Nc2ccc(Cl)cc2Cl)CC1`, for which the molecule was classed as inactive.

For the molecule `CCCCOCCOCCOCc1cc2c(cc1CCC)OCO2`, the molecule was classed as inactive.

As to `CCCOC(=O)c1ccc(C(=O)OCCC)nc1`, the molecule was classed as inactive.

In the case of `Oc1ccc(C(c2ccc(O)cc2)C(Cl)(Cl)Cl)cc1`, the molecule was classed as inactive.

For the molecule `CCOC(=O)COc1cc(-n2ncc(C(F)(F)F)c(C)c2=O)c(F)cc1Cl`, the result was inactive.

Regarding `C[C@]12C[C@H](O)[C@H]3[C@@H](CCC4=CC(=O)CC[C@@]43C)[C@@H]1CC[C@@H]2C(=O)CO`, the molecule was called inactive.

For the molecule `COc1nc(C)nc(NC(=O)NS(=O)(=O)c2ccccc2OCCCl)n1`, the outcome was inactive.

As to `Cc1nn(C)c(Oc2ccccc2)c1C=NOCc1ccc(C(=O)OC(C)(C)C)cc1`, the molecule was called inactive.

In the case of `CCCCC(CC)COC(=O)c1ccccc1C(=O)O` (stereo not given), the molecule was called inactive.

Regarding `CC(=O)S[C@@H]1CC2=CC(=O)CC[C@]2(C)[C@H]2CC[C@@]3(C)[C@@H](CC[C@@]34CCC(=O)O4)[C@H]12`, the AC50 was 49.3 µM (active).

Regarding `CC(C)(C)[C@@H](O)[C@@H](Cc1ccc(Cl)cc1)n1cncn1`, the result was inactive.

With `CCCCCCC(C)OC(=O)COc1nc(F)c(Cl)c(N)c1Cl` (stereo not given), the molecule was called inactive.

For `COCCO`, the molecule was classed as inactive.

Consider `CCN(Cc1c(F)cccc1Cl)c1c([N+](=O)[O-])cc(C(F)(F)F)cc1[N+](=O)[O-]`, for which the call was inactive.

Turning to `CCCCOC(=O)C(C)Oc1ccc(Oc2ccc(C(F)(F)F)cn2)cc1` (stereo not given), the outcome was inactive.

In the case of `CCC(O)=C1C(=O)CC(C(=O)O)CC1=O` (stereo not given), the molecule was called inactive.

For the molecule `COC(=O)c1c(Cl)nn(C)c1S(=O)(=O)NC(=O)Nc1nc(OC)cc(OC)n1`, the outcome was inactive.

On to `S=C(S)NCCNC(=S)S.[Mn+2].[S-]C([S-])=NCCN=C([S-])[S-].[Zn+2]`, for which the AC50 was 39.8 µM (active) and the molecule was classed as inactive.

For `CCCN(CCC)C(=O)SCC`, the molecule was classed as inactive.

As for `CC(C)CCCCCCc1ccc(O)cc1`, the result was inactive.

With `CCOC(=O)NCCOc1ccc(Oc2ccccc2)cc1`, the call was inactive.

On to `c1ccc2[nH]c(-c3cscn3)nc2c1`, for which the call was inactive.

For `N#CSCSc1nc2ccccc2s1`, the molecule was classed as inactive.

Take `N[C@@H](Cc1cc(I)c(Oc2ccc(O)c(I)c2)c(I)c1)C(=O)O`: the call was inactive.

For the molecule `CCCCOC(=O)[C@@H](C)Oc1ccc(Oc2ccc(C(F)(F)F)cn2)cc1`, the result was inactive.
